Laboratory results reported in ChEMBL document CHEMBL2218924, “A broad activity screen in support of a chemogenomic map for kinase signalling research and drug discovery” (Biochem J, 2013).

What was measured:
[1] = target: T1, Serine/threonine-protein kinase TAO2 (Homo sapiens) (UniProt Q9UL54); conditions: at 10 µM
T1 sequence (whole entry): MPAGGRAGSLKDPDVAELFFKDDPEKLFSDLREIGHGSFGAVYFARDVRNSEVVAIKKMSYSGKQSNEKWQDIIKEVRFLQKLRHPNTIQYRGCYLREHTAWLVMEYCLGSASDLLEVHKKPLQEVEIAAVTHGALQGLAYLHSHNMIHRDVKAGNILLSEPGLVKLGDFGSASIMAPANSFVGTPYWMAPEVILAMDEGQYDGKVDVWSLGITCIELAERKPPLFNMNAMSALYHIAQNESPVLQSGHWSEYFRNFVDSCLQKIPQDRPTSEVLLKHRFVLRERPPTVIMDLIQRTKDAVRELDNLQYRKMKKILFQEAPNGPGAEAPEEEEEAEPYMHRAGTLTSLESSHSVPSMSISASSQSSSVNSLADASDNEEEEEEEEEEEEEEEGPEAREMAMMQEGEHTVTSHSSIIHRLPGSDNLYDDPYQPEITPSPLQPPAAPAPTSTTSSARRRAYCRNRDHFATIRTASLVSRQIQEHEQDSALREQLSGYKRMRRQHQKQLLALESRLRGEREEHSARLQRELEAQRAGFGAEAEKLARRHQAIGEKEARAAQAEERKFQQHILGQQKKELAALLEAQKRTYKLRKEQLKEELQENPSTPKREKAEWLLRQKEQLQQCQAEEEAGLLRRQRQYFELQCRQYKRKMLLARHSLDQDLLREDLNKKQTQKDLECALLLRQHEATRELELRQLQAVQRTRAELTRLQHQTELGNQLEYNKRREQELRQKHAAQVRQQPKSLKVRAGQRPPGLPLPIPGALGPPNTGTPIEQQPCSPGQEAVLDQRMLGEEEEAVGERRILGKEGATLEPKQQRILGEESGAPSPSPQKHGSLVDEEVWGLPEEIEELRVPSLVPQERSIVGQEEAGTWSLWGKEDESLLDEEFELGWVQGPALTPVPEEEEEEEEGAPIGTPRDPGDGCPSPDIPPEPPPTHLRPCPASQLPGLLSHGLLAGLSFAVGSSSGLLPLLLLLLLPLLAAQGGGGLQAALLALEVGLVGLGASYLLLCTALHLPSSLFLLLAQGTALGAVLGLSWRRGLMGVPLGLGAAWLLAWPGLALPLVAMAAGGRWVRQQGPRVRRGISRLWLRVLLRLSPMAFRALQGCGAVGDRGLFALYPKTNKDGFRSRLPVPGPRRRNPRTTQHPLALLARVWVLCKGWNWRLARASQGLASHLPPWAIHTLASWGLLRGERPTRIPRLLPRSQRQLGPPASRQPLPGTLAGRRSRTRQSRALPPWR

[2] = target: T2, Serine/threonine-protein kinase TAO3 (Homo sapiens) (UniProt Q9H2K8); conditions: at 1 µM
T2 sequence (whole entry): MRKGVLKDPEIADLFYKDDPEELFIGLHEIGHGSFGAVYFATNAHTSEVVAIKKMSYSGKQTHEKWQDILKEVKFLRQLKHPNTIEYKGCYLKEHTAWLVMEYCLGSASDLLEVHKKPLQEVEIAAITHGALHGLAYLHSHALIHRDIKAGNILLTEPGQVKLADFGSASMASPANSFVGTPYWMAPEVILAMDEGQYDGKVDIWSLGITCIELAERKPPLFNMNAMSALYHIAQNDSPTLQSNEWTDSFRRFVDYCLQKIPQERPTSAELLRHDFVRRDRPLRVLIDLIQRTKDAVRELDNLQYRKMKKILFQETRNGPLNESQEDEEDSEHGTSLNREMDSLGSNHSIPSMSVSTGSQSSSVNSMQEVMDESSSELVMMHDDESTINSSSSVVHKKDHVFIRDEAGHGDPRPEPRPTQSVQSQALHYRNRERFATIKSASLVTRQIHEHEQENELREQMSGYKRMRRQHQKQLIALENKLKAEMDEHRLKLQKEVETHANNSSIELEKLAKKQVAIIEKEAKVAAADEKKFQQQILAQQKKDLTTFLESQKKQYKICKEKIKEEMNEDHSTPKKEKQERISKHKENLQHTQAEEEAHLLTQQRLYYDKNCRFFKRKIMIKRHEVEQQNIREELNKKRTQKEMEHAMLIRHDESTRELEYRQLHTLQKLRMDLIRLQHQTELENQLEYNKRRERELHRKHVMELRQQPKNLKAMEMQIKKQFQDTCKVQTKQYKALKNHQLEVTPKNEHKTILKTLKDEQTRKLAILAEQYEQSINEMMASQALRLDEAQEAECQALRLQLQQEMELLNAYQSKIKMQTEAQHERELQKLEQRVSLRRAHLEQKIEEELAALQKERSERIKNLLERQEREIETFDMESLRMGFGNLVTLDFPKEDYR

[3] = target: T2, Serine/threonine-protein kinase TAO3 (Homo sapiens); conditions: at 10 µM
[4] = target: T3, Serine/threonine-protein kinase TBK1 (Homo sapiens) (UniProt Q9UHD2); conditions: at 1 µM
T3 sequence (whole entry): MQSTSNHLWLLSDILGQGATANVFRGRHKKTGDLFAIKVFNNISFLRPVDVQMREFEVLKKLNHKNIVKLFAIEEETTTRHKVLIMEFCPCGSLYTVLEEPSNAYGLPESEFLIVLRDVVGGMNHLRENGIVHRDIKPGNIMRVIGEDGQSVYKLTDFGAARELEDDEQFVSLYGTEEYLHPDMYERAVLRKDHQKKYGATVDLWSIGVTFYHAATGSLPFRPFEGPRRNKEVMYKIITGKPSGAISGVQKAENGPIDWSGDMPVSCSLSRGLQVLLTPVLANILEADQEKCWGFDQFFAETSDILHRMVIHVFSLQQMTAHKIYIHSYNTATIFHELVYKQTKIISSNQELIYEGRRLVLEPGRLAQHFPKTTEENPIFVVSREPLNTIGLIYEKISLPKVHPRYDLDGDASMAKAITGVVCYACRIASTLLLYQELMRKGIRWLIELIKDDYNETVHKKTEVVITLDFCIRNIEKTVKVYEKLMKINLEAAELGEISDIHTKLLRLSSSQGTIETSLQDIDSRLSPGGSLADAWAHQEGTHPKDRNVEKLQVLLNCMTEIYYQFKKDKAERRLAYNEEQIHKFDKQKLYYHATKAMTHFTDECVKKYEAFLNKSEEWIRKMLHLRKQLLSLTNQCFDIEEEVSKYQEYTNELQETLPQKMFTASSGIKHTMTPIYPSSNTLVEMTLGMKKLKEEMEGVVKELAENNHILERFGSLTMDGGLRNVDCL

[5] = target: T3, Serine/threonine-protein kinase TBK1 (Homo sapiens); conditions: at 10 µM
[6] = target: T4, TGF-beta receptor type-1 (Homo sapiens) (UniProt P36897); conditions: at 1 µM
T4 sequence (whole entry): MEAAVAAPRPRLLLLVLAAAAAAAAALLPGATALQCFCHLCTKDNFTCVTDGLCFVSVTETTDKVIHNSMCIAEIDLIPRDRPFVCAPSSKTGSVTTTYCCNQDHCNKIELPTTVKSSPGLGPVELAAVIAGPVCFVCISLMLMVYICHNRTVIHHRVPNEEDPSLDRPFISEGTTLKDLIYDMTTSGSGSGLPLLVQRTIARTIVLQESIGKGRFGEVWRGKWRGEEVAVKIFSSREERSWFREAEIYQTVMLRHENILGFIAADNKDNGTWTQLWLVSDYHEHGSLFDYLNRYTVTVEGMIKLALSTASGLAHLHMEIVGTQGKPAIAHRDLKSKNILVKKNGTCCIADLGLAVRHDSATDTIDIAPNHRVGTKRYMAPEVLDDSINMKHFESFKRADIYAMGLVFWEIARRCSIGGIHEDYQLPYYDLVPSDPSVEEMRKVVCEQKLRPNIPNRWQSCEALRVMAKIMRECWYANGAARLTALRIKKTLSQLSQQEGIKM

[7] = target: T4, TGF-beta receptor type-1 (Homo sapiens); conditions: at 10 µM
[8] = target: Insulin-like growth factor 1 receptor (Homo sapiens) (UniProt P08069); conditions: at 1 µM
Insulin-like growth factor 1 receptor (Homo sapiens), sequence (P08069 31-736 limits assumed): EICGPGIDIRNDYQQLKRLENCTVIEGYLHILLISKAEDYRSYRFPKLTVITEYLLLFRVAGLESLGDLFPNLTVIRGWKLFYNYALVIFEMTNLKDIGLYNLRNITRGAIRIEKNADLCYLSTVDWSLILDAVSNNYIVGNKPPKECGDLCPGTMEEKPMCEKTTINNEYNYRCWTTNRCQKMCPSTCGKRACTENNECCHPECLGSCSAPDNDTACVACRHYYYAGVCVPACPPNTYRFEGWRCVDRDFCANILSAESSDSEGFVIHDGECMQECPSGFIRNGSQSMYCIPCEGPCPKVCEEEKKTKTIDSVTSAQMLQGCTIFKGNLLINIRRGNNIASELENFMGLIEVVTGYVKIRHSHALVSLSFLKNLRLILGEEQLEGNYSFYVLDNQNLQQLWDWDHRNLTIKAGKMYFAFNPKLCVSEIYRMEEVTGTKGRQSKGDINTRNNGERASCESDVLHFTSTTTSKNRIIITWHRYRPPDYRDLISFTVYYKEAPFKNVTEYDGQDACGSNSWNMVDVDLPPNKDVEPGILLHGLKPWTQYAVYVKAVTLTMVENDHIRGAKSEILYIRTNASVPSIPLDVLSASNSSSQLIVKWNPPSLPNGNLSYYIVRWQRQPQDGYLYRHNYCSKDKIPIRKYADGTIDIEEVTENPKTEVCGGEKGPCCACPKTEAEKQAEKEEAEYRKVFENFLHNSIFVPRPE
Insulin-like growth factor 1 receptor (Homo sapiens), sequence (P08069 741-1367 limits assumed): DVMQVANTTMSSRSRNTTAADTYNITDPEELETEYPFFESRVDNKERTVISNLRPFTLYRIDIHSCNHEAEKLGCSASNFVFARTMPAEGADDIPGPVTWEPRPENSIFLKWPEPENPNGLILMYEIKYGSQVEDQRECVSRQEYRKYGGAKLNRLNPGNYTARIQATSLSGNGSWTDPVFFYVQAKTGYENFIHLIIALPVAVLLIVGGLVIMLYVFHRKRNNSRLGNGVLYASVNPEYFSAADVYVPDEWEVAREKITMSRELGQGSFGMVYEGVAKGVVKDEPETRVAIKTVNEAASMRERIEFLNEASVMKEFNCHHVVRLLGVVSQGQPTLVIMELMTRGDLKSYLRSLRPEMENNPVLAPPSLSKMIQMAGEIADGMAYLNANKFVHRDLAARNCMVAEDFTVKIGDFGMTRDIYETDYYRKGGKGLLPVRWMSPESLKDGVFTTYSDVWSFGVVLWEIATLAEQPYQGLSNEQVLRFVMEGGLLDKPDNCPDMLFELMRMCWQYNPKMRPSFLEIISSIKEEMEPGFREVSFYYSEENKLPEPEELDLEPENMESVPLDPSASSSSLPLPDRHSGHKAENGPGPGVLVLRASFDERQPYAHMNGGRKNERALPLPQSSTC

[9] = target: Insulin-like growth factor 1 receptor (Homo sapiens) (UniProt P08069); conditions: at 10 µM
[10] = target: T5, Inhibitor of nuclear factor kappa-B kinase subunit alpha (Homo sapiens) (UniProt O15111); conditions: at 1 µM
T5 sequence (whole entry): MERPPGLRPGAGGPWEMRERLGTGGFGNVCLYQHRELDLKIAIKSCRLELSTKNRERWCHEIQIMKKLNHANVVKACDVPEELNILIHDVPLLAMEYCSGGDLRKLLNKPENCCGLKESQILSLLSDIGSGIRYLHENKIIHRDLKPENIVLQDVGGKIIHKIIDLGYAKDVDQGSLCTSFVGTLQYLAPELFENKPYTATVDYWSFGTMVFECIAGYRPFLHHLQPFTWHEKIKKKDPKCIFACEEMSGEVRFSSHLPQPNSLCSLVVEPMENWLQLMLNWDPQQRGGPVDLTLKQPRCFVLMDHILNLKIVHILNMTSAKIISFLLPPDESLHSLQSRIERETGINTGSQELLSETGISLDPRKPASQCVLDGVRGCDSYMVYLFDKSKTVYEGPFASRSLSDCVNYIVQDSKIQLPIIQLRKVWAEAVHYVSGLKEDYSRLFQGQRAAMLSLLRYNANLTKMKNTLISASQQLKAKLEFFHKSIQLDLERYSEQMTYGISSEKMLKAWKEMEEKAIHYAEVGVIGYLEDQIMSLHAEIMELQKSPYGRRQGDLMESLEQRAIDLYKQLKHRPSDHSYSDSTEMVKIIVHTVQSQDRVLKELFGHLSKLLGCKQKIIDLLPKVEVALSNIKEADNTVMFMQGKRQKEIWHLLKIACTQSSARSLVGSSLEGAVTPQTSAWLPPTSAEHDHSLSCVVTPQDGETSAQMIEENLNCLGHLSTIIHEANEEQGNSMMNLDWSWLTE

[11] = target: T5, Inhibitor of nuclear factor kappa-B kinase subunit alpha (Homo sapiens); conditions: at 10 µM
[12] = target: T6, Inhibitor of nuclear factor kappa-B kinase subunit beta (Homo sapiens) (UniProt O14920); conditions: at 10 µM
T6 sequence (whole entry): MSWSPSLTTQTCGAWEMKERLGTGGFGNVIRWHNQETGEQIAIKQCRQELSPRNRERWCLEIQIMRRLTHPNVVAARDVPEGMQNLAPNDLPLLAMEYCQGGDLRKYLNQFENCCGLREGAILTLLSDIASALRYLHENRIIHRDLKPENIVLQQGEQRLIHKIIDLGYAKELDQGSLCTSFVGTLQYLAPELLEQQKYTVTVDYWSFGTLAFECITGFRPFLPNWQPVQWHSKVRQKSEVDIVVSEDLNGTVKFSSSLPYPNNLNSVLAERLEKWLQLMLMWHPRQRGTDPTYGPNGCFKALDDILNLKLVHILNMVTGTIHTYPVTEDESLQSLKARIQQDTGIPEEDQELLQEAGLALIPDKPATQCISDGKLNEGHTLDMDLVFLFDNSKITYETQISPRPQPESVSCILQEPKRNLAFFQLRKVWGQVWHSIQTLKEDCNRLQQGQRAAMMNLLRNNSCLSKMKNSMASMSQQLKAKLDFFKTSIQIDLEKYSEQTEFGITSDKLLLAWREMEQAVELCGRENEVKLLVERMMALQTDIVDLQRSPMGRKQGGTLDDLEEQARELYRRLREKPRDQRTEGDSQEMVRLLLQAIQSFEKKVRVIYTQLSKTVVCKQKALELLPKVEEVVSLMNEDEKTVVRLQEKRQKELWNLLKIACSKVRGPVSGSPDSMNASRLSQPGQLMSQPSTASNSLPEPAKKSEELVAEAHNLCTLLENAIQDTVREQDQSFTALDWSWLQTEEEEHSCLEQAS

[13] = target: Insulin receptor (Homo sapiens) (UniProt P06213); conditions: at 10 µM
Insulin receptor (Homo sapiens), sequence (P06213 28-758 limits assumed): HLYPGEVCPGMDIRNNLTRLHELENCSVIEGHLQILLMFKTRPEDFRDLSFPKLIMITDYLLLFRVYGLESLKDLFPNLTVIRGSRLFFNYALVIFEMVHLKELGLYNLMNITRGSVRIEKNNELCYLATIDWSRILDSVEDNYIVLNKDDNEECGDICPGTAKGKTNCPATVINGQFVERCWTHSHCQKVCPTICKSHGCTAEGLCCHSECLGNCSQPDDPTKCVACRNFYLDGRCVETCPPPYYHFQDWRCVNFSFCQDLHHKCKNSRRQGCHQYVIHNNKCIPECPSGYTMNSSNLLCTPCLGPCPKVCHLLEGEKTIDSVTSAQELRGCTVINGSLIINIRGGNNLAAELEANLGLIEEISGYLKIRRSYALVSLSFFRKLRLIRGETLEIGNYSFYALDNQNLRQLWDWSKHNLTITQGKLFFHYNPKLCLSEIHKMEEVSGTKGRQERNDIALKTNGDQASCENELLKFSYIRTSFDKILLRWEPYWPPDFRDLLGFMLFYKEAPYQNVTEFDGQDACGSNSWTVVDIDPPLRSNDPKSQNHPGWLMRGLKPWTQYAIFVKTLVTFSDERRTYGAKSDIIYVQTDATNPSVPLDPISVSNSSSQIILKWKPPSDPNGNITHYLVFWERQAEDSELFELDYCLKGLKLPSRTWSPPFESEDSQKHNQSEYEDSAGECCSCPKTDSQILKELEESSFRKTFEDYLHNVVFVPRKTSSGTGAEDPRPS
Insulin receptor (Homo sapiens), sequence (P06213 763-1382 limits assumed): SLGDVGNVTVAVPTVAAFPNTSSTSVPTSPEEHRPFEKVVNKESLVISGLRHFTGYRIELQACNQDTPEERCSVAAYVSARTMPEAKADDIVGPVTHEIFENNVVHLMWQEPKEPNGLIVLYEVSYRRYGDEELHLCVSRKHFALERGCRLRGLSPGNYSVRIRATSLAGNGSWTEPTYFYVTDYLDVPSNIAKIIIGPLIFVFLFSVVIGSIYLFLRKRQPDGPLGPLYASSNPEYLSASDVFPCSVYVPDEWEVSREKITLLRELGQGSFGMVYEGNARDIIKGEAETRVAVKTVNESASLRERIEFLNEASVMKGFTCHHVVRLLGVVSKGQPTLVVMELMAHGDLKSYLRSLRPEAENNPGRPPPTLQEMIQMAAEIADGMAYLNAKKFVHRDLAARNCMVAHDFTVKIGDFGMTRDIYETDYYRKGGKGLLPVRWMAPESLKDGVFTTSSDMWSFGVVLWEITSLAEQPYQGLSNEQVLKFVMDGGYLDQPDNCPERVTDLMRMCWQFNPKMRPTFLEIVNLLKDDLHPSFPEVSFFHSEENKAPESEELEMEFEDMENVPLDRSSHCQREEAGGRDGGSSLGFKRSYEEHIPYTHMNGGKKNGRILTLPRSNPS

[14] = target: Insulin receptor (Homo sapiens) (UniProt P06213); conditions: at 1 µM
[15] = target: Insulin receptor (Homo sapiens) (UniProt P06213); conditions: at 10 µM; remark: listed apart in the source
[16] = target: Interleukin-1 receptor-associated kinase 1 (Homo sapiens) (UniProt P51617); conditions: at 1 µM
Interleukin-1 receptor-associated kinase 1 (Homo sapiens), sequence (P51617 whole entry, looked up): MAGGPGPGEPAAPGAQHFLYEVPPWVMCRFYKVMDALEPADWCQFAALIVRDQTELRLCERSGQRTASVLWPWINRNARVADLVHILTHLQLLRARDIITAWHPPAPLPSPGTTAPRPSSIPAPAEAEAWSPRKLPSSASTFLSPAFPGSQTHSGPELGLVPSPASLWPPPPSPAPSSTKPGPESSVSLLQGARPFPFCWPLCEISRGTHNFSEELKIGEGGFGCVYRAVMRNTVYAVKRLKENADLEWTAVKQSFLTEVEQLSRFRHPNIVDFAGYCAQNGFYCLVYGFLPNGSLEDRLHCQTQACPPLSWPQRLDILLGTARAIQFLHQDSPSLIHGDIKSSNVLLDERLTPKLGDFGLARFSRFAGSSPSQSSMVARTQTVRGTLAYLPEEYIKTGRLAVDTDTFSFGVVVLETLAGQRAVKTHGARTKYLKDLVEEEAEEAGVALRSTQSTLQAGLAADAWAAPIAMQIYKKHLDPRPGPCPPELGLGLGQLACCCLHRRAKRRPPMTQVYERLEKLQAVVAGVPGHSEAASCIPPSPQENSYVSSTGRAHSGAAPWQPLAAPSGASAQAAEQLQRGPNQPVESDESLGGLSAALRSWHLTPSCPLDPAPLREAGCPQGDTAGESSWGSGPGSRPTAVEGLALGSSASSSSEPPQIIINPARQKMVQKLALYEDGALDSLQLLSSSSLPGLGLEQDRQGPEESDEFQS

[17] = target: Interleukin-1 receptor-associated kinase 1 (Homo sapiens) (UniProt P51617); conditions: at 10 µM
[18] = target: T1, Serine/threonine-protein kinase TAO2 (Homo sapiens); conditions: at 1 µM
[19] = target: T6, Inhibitor of nuclear factor kappa-B kinase subunit beta (Homo sapiens); conditions: at 1 µM
[20] = target: Insulin receptor (Homo sapiens) (UniProt P06213); conditions: at 1 µM; remark: listed apart in the source

Row | SMILES | residual activity [1] [%] | residual activity [2] [%] | residual activity [3] [%] | residual activity [4] [%] | residual activity [5] [%] | residual activity [6] [%] | residual activity [7] [%] | residual activity [8] [%] | residual activity [9] [%] | residual activity [10] [%] | residual activity [11] [%] | residual activity [12] [%] | residual activity [13] [%] | residual activity [14] [%] | residual activity [15] [%] | residual activity [16] [%] | residual activity [17] [%] | residual activity [18] [%] | residual activity [19] [%] | residual activity [20] [%]
1 | COc1ccc2c(c[n+](C)c3c4cc5c(cc4ccc23)OCO5)c1OC | 93 | 99 | 90 | 81 | 65 | 82 | 89 | 93 | 82 | 97 | 83 | 84 | 130 | 99 | 84 | 96 | 83 |  |  | 
2 | COC(=O)[C@@]1(O)C[C@H]2O[C@]1(C)n1c3ccccc3c3c4c(c5c6ccccc6n2c5c31)C(=O)NC4 | 2 | 10 | 3 | -1 | 3 | 49 | 8 | 23 | 3 | 2 | 3 | 3 | 20 | 7 | 0 | 1 | 0 | 16 | 17 | 42
3 | CN[C@@H]1C[C@H]2O[C@@](C)([C@@H]1OC)n1c3ccccc3c3c4c(c5c6ccccc6n2c5c31)C(=O)NC4 |  |  |  |  | 0 | 79 | 30 |  |  |  |  |  |  |  |  |  |  |  |  | 
4 | COc1cc(OC)c(/C=C2\C(=O)Nc3ccccc32)c(OC)c1 | 81 | 90 | 68 | 61 | 56 | 79 | 81 | 95 | 98 |  |  |  | 86 | 98 | 91 | 100 | 103 | 104 |  | 82
5 | O=C1c2ccccc2-c2nc3nnnn3nc21 | 103 |  |  |  | 83 |  |  |  |  |  |  | 81 | 102 | 104 | 109 | 109 | 103 | 111 | 111 | 121
